The sample as a whole holds a higher share of hits than the screen did.
BLM helicase inh – Bloom syndrome helicase (human) inhibition. 350,000 tested, 0.2% active. Potency, µM (titrated, usually from 56.1 µM), for the others: at the highest dose activity change, negative = inhibition, hits mostly inhibitors. recombinant BLM DNA unwinding, fluorescence dequenching. P54132;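 further: plate controls were vehicle for no effect and no enzyme for full effect; nearly all actives have a fitted effect of over 35% in size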
KDM4E inh – JMJD2E (human) inhibition | 230,000 tested, 1.6% active | B2RXH2 | AID 2147 | JMJD2E catalytic domain, FDH-coupled NADH fluorescence (FDH is formaldehyde dehydrogenase) | Potency, µM (highest dose often 57.1 µM), for inactives: at the highest dose activity change, negative = inhibition, actives largely listed as inhibitors; active means well fitted inhibition curve with a large enough effect, not every such curve was filed as active; inconclusive means small, poorly fitted or top-dose-only effect, or another doubt; inactive means no such curve, though single readings can be large or run the other way;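 further: 0% = wells with enzyme and -100% = buffer wells without enzyme; nearly all actives have a fitted effect of over 50% in size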
RECQ1 inh-1 – blocks DNA unwinding by human RECQ1; RECQ1 DNA unwinding, red fluorescence kinetic read; AID 2549; 240,000 tested, 0.54% active; Potency, µM (doses to about 57.3 µM), without a hit: top-dose activity, negative = inhibition, most hits filed as inhibitors;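 further: plate controls were vehicle for no effect and no enzyme for full effect; nearly all actives have a fitted effect of over 30% in size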
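RECQ1T1 50 nM; forked duplex (20 bp + 30-nt ss tails) 200 nM, ATP 2 mM final; pH 8.0, 2 mM MgCl2, 2.5 ug/ml poly(dI-dC); 15 min compound preincubation; discontinuous kinetic read over 2 h at RT.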
TDP1 block – inhibitors of human tyrosyl-DNA phosphodiesterase TDP1; Q9NUW8; recombinant TDP1, AlphaScreen DNA substrate cleavage; Potency, µM (highest dose often 130 µM), without a hit: top-dose activity change, negative = inhibition, usual class: inhibitors; 350,000 tested, 0.28% active; AID 485290; further: nearly all actives have a fitted effect of over 40% in size
Target sequence (Q9NUW8 whole entry, looked up): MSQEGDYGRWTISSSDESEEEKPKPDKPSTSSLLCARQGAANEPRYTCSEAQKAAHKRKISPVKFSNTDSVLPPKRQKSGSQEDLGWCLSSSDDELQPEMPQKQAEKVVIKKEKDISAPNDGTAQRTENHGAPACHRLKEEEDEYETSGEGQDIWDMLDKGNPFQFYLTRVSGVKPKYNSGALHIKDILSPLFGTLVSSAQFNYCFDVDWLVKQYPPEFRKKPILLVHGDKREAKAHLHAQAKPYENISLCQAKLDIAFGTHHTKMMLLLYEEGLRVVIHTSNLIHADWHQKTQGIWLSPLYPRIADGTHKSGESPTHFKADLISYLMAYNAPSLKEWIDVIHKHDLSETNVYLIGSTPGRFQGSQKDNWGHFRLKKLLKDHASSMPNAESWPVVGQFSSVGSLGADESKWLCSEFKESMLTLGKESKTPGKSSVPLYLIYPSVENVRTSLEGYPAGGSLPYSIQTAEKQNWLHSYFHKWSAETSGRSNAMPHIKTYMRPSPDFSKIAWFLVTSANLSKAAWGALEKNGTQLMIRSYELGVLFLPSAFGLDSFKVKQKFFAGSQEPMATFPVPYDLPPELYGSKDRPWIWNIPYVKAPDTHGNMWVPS
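Steps: enzyme plus compound, 15 min RT; add biotin/phosphotyrosine-FITC oligonucleotide (15 nM final), react 5 min; add donor/acceptor beads (10 ug/ml final), 10 min; read AlphaScreen. Tdp1 at 1 nM final.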
APEX1 inh – inhibitors of human APE1 endonuclease; 350,000 tested, 0.35% active; Potency, µM (series often up to 65.8 µM), for inactives: top-dose activity change, negative = inhibition, hits mostly inhibitors; recombinant APE1, TAMRA/BHQ-2 abasic DNA cleavage fluorescence; AID 2517; P27695;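 further: plate controls were vehicle for no effect and reference inhibitor for full effect; nearly all actives have a fitted effect of over 55% in size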
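Incision of a quenched TAMRA/BHQ-2 THF abasic-site duplex (50 nM) by 0.75 nM APE1, after 15 min compound preincubation, measured as fluorescence increase over three 60 s reads. Values normalized to buffer, DMSO and NSC13755 control wells.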
L3MBTL1 block – blocks human L3MBTL1; 230,000 tested, 0.66% active; Q9Y468; AID 485360; Potency, µM (series often up to 57.1 µM), for the others: at the highest dose activity, negative = inhibition, hits mostly inhibitors; AlphaScreen L3MBTL1–H3K9me1 peptide binding; further: nearly all actives have a fitted effect of over 60% in size
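AlphaScreen assay: L3MBTL1 (50 nM final) was preincubated 30 min at room temperature with biotinylated H3(1-15)K9me1 peptide (75 nM final), then 30 min with library compounds; streptavidin donor and nickel chelate acceptor beads (10 ug/mL final) added, 30 min dark.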
RECQ1 inh conf – confirmation of human RECQ1 helicase inhibitors. shares compounds with RECQ1 inh-1. RECQ1 helicase DNA unwinding, fluorescence. Potency, µM (series often up to 229 µM), without a hit: at the top dose activity change, negative = inhibition, usual class: inhibitors. 610 tested, 28% active; further: nearly all actives have a fitted effect of over 45% in size
ADP FP counter – ADP displacement flagged in RECQ1 inhibitor counter-screen; shares compounds with RECQ1 inh-1; ADP fluorescence polarization displacement counterscreen; Potency, µM (titrated, usually from 228 µM), without a hit: top-dose activity change, negative = inhibition, usual class: inhibitors; 530 tested, 27% active; further: nearly all actives have a fitted effect of over 45% in size
RECQ1 inh-2 – RECQ1 helicase inhibition confirmed, round 2. shares compounds with RECQ1 inh-1. recombinant RECQ1 DNA unwinding, red fluorescence. Potency, µM (doses to about 119 µM), for the others: top-dose activity, negative = inhibition, hits mostly inhibitors. 1,100 tested, 15% active; further: nearly all actives have a fitted effect of over 50% in size
* marks the source's active call; other numbers are inactive results; i = inactive; ? = inconclusive; / = no result given; [ ] = another dose, or the depositor's remark. Unless noted, the call rests on the fitted dose curve; in most records, active means well fitted curve in the direction sought with a large enough effect; inconclusive means small, poorly fitted or top-dose-only effect, or another doubt; inactive means no such curve, though single readings can be large; an effect the other way counts as inactive or inconclusive. Unless noted, on the % scale 0 is the no-effect control and ±100 the full control effect; potency means the concentration at half of the fitted maximal effect.

SMILES | BLM helicase inh | KDM4E inh | RECQ1 inh-1 | TDP1 block | APEX1 inh | L3MBTL1 block | RECQ1 inh-2 | others
Cc1ccc(NC(=S)NC(=O)c2sc3ccccc3c2Cl)c(C(=O)O)c1 | -13.9% | ? | 6.9% | 2.4% | -3.2% | -13.6% | / | RECQ1 inh conf=89.1µM*;ADP FP counter=?
N=c1c(C(=O)NCc2ccc3c(c2)OCO3)cc2c(=O)n3ccccc3nc2n1Cc1cccnc1 | 1.0% | ? | -20.2% | 4.3% | -2.4% | 1.1% | /
CCCN1CNc2c(c(=O)[nH]c(=S)n2CCC(C)C)C1 | / | / | / | 0.9% | / | / | /
O=C(CSc1nnnn1-c1ccc(F)cc1)c1ccc(O)c(O)c1 | -1.0% | 28.2µM* | 5.01µM* | 7.9% | 6.4% | / | ? | RECQ1 inh conf=-9.6%[114 µM];ADP FP counter=4.6%[91.9 µM]
Cn1c(=O)cc2c3c(c(N4CCCCC4)ccc31)C(=O)c1ccccc1-2 | -2.7% | -1.3% | -17.1% | 9.8% | -6.1% | ? | /
CC(C)(C)OC(=O)NCCOCCOCCOc1ccc(-c2no[n+]([O-])c2C#N)cc1 | / | / | / | / | -2.4% | / | /
CCN1C(=O)C(CC(=O)Nc2ccc(F)cc2)N(CCc2ccc(OC)cc2)C1=S (centres undefined) | -13.5% | -16.8% | 22.4µM* | -2.4% | -6.8% | 2.2% | -17.3%
Cc1ccc(S(=O)(=O)NCCCCCC(=O)NC(C)(C)CO)cc1 | -0.6% | 6.0% | -6.8% | 6.0% | -2.1% | 1.7% | /
CCN(CC)C(=O)Cc1c(OC)ccc2cc(Br)ccc12 | -0.6% | 7.1% | 28.8% | -1.2% | -4.7% | 2.1% | /
O=C(CCCc1ccccc1)NC1CC(=O)N(c2ccc(Cl)cc2)C1 (centres undefined) | -0.2% | / | / | 5.2% | / | / | /
CCC1=NN2C(=N)/C(=C\c3ccc(SCc4ccco4)o3)C(=O)N=C2S1 | ? | -9.0% | 22.4µM* | -7.0% | ? | / | -30.4%
COc1cccc(C2c3c(ncn(-c4ccc(F)cc4)c3=N)Oc3ccc4ccccc4c32)c1 (centres undefined) | / | / | / | 4.1% | / | / | /
CCOC(=O)c1c(NC(=O)c2nc(S(C)(=O)=O)ncc2Cl)sc(C(C)=O)c1C | -12.9% | / | / | 6.1% | / | / | /
O=C(CSc1ccccc1)N/N=C/c1ccccc1O | -6.3% | ? | i | 2.7% | 21.1% | 9.8% | /
COc1ccc(/C=C\c2nc(=O)c3ccccc3o2)cc1 | -9.1% | -20.1% | -9.6% | 2.9% | 12.0% | / | /
CCOc1cccc(=O)c2c(C)n(Cc3ccccc3)c(C)c12 | -7.4% | -11.7% | i | 7.6% | -5.5% | -8.0% | /
O=C1CCC=C1C(O)c1ccccc1 (centres undefined) | 0.5% | 7.4% | -6.1% | -4.4% | -1.6% | / | /
O=C(c1ccccc1)c1ccccn1 | -3.5% | 28.8% | -15.9% | 3.4% | -10.4% | / | /
c1ccc(Cc2nnc3sc(-c4ccco4)nn23)cc1 | -16.4% | 9.3% | ? | -7.4% | -8.0% | -13.9% | ?
O=C(NC(Cc1ccccc1)C(=O)O)/C(=C\c1cccc([N+](=O)[O-])c1)NC(=O)c1ccco1 (centres undefined) | -1.4% | / | / | 5.1% | 37.6% | / | /
O=C(O)c1cc(Nc2nc(N3CCOCC3)nc(N3CCOCC3)n2)ccc1Cl | 3.0% | 0.3% | -2.1% | 0.0% | -3.3% | -1.1% | /
O=C1CCc2cc(S(=O)(=O)Nc3ccc(-c4ccccc4)cc3)ccc2N1 | / | / | / | 2.7% | / | / | /
Cc1cccc(Nc2nc(C#N)nc(NC3CCCC3)n2)c1 | / | / | / | -5.3% | / | / | /
O=C1NC(=S)S/C1=C\c1ccc(SCc2ccco2)o1 | ? | ? | 5.01µM* | / | 1.78µM* | 3.55µM* | / | RECQ1 inh conf=39.8µM*
COC(=O)/C=c1/sc2nc3ccccc3n2c1=O | 1.0% | -1.0% | -5.3% | 4.3% | -11.3% | -5.8% | /
SMILES | BLM helicase inh | KDM4E inh | RECQ1 inh-1 | TDP1 block | APEX1 inh | L3MBTL1 block | RECQ1 inh-2 | others
O=C(Nc1cccnc1Cl)c1cc(-c2ccc(Cl)cc2)on1 | -0.6% | / | / | 7.0% | 49.9% | / | /
C=C(C)C(=O)OC | / | / | -5.3% | 9.9% | 0.7% | / | /
COc1ccc(S(=O)(=O)Nc2ccccc2C(=O)Nc2nc(-c3ccc(F)cc3)cs2)cc1OC | -7.6% | ? | ? | 8.5% | -6.4% | 1.7% | ?
O=C(O)COc1c(Cl)cc(/C=C2\NC(=O)NC2=O)cc1Br | 0.0% | -17.9% | i | 1.2% | 3.5% | 0.9% | /
CCCCCCCCCCCCCCNCCO | 1.4% | / | / | / | / | / | /
CCOC(=O)C1=C(C)N(c2ccccc2)C(=O)/C1=C\c1ccco1 | -5.9% | 4.7% | i | 1.9% | 6.0% | ? | /
N[C@@H](CO)c1nnc([C@H](CCC(=O)O)NC(=O)C2CCNCC2)o1 | -3.9% | -11.8% | -8.9% | 5.1% | -0.7% | 14.0% | /
Clc1cc(Cl)c(OCC#CI)cc1Cl | 1.7% | / | / | / | / | / | /
O=C(O)c1cc(N/N=C/c2ccc(N3CCOCC3)s2)ccc1Cl | -10.4% | ? | 14.1µM* | ? | 15.8µM* | 20µM* | / | RECQ1 inh conf=10.2%[114 µM]
C=Cc1c(C)c2cc3nc(cc4[nH]c(cc5nc(cc1[nH]2)C(C)=C5CCC(=O)OC)c(CCC(=O)O)c4C)[C@@]1(C)C3=CC=C(C(=O)OC)[C@H]1C(=O)OC | / | / | / | / | -0.1%[21 µM] | / | /
CCCCOC(=O)CSC1=C(C#N)C(c2ccccc2OC)C(C#N)C(=O)N1 (centres undefined) | -5.0% | -1.4% | 14.1µM* | 10.4% | -4.5% | -5.3% | ?
N=C1/C(=C\c2ccc(Br)o2)C(=O)N=C2SC(CC(=O)N3CCOCC3)=NN12 | -7.7% | / | / | / | -16.9% | / | /

Screening results as filed in PubChem.
